# Sampled rows, rich in hits. Any-hit rate of the full collection: about 3.5%.
# Mcl1-Noxa inh – Mcl-1/Noxa interaction inhibition; 220,000 compounds, 1.5% hits; Q07820; TR-FRET Mcl-1/Noxa peptide binding, 2 h; AID 1022; inhibition, % at 21.7 µM;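 active = compounds that cut the protein-peptide binding signal by more than 50% relative to plate controls in a single-dose test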;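 note: His-tagged Mcl-1 with rhodamine Noxa BH3 peptide and terbium anti-His antibody; 0% = Mcl-1 plus Noxa peptide wells and 100% = peptide-only wells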
# Target sequence (Q07820 whole entry, looked up): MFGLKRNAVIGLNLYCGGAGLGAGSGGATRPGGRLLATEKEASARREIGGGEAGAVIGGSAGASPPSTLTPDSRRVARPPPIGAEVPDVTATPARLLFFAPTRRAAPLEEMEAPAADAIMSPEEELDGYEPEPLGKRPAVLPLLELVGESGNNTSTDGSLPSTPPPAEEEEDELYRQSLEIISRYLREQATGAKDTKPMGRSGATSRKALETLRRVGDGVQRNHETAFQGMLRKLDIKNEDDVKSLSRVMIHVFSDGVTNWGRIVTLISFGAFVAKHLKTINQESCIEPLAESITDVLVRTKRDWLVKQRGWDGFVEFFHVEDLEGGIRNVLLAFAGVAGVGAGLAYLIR
# Hck Nef HTS – inhibitors of human Hck kinase activated by Nef; P08631; Recombinant Hck-YEEI plus Nef, Z-Lyte FRET kinase assay; inhibition, % at 20 µM; 220,000 compounds, 0.68% hits;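 active = Hck-Nef kinase inhibition above about 50%, limit read from the data; inactive = inhibition below that limit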;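 note: 0% = DMSO with Hck plus Nef and 100% = Hck alone without Nef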
# 14-3-3 Bad inh – disrupts binding of bovine 14-3-3 zeta to phospho-Bad peptide. inhibition, % at 21.7 µM. P63103. TR-FRET 14-3-3zeta/Dy647-pBad peptide displacement, 1 h. AID 781. 220,000 compounds, 0.71% hits;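 active = inhibition above about 70%, limit read from the data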;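 note: 0% = full 14-3-3 plus peptide FRET controls and 100% = background without 14-3-3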
# Target sequence (P63103 whole entry, looked up): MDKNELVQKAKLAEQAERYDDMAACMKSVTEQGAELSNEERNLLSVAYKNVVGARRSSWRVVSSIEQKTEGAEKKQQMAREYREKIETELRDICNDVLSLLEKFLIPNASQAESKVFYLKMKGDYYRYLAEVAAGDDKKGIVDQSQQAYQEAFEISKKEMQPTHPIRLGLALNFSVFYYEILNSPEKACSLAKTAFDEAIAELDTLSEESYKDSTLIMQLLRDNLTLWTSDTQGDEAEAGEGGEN
# Mcl1-Bid inh – disrupts binding of human Mcl-1 to Bid peptide. Q07820. inhibition, % at 21.7 µM. TR-FRET Mcl-1/Bid-Dy647 peptide binding, 1536-well. AID 1021. 220,000 compounds, 0.97% hits;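 active = compounds that cut the binding signal by more than half at the single screening dose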;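 note: His-tagged Mcl-1 with europium anti-His antibody binding Bid BH3 peptide; 0% = Mcl-1 plus peptide wells and 100% = peptide-only wells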
# Bim-Mcl-1 – disrupts Bim peptide binding to human Mcl-1. inhibition, % at 10 µM. Bead-based flow cytometry, Bim peptide-Mcl-1 binding. AID 1009. 190,000 compounds, 0.1% hits. Q07820; in the data active = inhibition above about 40%;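 note: 0% = no compound tracer wells and 100% = peptide blocker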
# eIF4E-4G inh – inhibitors of eIF4E and eIF4G interaction in translation initiation. P63073+Q04637. TR-FRET eIF4E-eIF4GI(517-606) binding, 2 h. inhibition, % at 21.7 µM. 220,000 compounds, 0.37% hits;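 active = inhibition above about 30%, limit read from the data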;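 note: 0% = full FRET control wells and 100% = background wells lacking eIF4GI fragment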
# * hit, by the source's call; . = no result given; [ ] = dose if it differs, or a comment.
SMILES,Mcl1-Noxa inh,Hck Nef HTS,14-3-3 Bad inh,Mcl1-Bid inh,Bim-Mcl-1,eIF4E-4G inh
O=C(NC1CCCCC1)C1CCN(c2cnccn2)CC1,-5,0,-11,-14,-3,40*
CN(C)c1ccc(Nc2nc(N)c([N+](=O)[O-])c(N3CCOCC3)n2)cc1,83*,14,-16,-12,1,3
CCN1C(=O)N[C@@H](c2cccs2)C(C(C)=O)=C1C,9,11,-2,-14,.,-2
C[C@@H]1CN(c2c(F)c(N)c3c(=O)c(C(=O)O)cn(C4CC4)c3c2F)C[C@H](C)N1,-109,.,-1,-17,0,-1
COc1ccc(/C=C2\C(=O)NC(=S)N2C(=O)c2ccc(F)cc2)cc1,64*,38,89*[fluorescence artefact?],81*,-9,7
CCc1nc(Nc2ccc3c(c2)OCCO3)c2oc3ccccc3c2n1,32,-15,86*,32,4,10
CCC[n+]1cn(/C(C(=S)Nc2cccc(Cl)c2C)=C(/[O-])c2ccc(OC)c(OC)c2)c2ccccc21,8,26,-24,-29,-6,-3
COc1ccc(/C=N/NC(=O)c2nn(-c3ccccc3)c(=O)c3c(N)scc23)cc1,55*,-1,-2,-36,-1,-3
O=[N+]([O-])c1cc(-c2ccc(/C=N/c3nc4ccccn4c3-c3ccco3)o2)ccc1Cl,65*,25,58,65*,1,13
COC(=O)CSc1ccc(S(=O)(=O)N2CCOCC2)cc1[N+](=O)[O-],8,1,6,-4,-5,-4
O=C(Nc1ccc(N2CCOCC2)cc1)c1cc2ccccc2o1,26,-12,0,-49,1,5
COc1ccc(F)c(CN2CCC(N3CCC(C(=O)N4CCOCC4)CC3)CC2)c1,0,17,-10,-46,2,1
O=C(c1ccc2ccccc2c1)N1CCN(c2ccc(O)cc2)CC1,53*,0,1,-41,5,8
COCCN(C(=O)Cc1cccs1)c1nnc(-c2ccncc2)s1,21,1,82*,-48,-2,-4
CCCC(=O)Nc1nnc(-c2cccc(OCC)c2)s1,6,2,12,86*,-2,-7
Cn1c(SCC(=O)N=Nc2c(O)[nH]c3ccccc23)nc2ccccc21,42,2,4,83*,-7,3
O=C(Cn1c(=O)n(Cc2ccco2)c(=O)c2c3c(sc21)CCCC3)Nc1ccccc1,-23,7,-3,1,-3,-19
CNc1nc(-c2ccccc2)cc(C)c1S(C)(=O)=O,8,18,-8,-28,2,3
CC(C(=O)NC1CCCC1)N(Cc1ccco1)C(=O)c1snc(C(=O)NC2CCCC2)c1N (stereo unspecified),90*,3,-6,37,-3,0
Cc1nc(Nc2ccc3c(c2)OCCO3)c2oc3ccccc3c2n1,30,-24,73*,9,0,-4
CCN1/C(=C/c2ccc3ccccc3[n+]2CC)C=Cc2ccccc21,-11,4,41,-56,-3,46*[fluorescence artefact?]
Cc1nn2c(Nc3ccccc3)c3c(nc2c1-c1ccccc1)CCC3,14,0,82*,-32,-2,4
CCNc1ncnc2c1cnn2C,0,20,-6,-12,-1,-2
Cc1c(-c2ccccn2)c(=O)[nH]n1-c1ccc(F)cc1,19,-17,-5,-28,0,6
COCCNC(=O)c1cc2c(=O)n3cccc(C)c3nc2n(Cc2ccncc2)c1=N,1,151*,-1,-5,-1,-5
SMILES,Mcl1-Noxa inh,Hck Nef HTS,14-3-3 Bad inh,Mcl1-Bid inh,Bim-Mcl-1,eIF4E-4G inh
O=C(c1cccs1)N1CCN(Cc2cccnc2)CC1,30,.,76*,43,-2,7
CCn1ncc(/C=N/NS(=O)(=O)c2ccc(Cl)cc2)c1C,20,-1,-17,-64,-4,1
CCOC(=O)N1CCN(C(=O)COc2ccc(Cl)cc2)CC1,0,3,-12,3,-1,-2
CC(C)C(O)(C#CCN1CCCC1)c1ccccc1 (stereo unspecified),34,0,52,32,0,5
CC(=O)NC(=O)COC(=O)c1ccc2ncsc2c1,-13,9,-2,-17,1,1
Cn1cccc1/C=C1\SC(=Nc2ccc(O)cc2)NC1=O,23,26,-8,-4,.,-8
Cc1cc(-n2c(=O)c(C#N)cc3c(=O)n4cccc(C)c4nc32)no1,16,190*,2,8,2,-3
COc1ccc(S(=O)(=O)Nc2ccccc2OC)cc1NC(=O)CC1CC2CCC1C2 (stereo unspecified),-12,2,-11,-11,-3,15
COc1cc(/C=N/NC(=O)c2cccc(S(=O)(=O)N3CCCCC3)c2)cc(Br)c1O,72*,0,-25,-43,0,5
COc1ccc(/C=N/Nc2ccc([N+](=O)[O-])cc2)cc1Cn1cc([N+](=O)[O-])cn1,72*,2,-12,58*,-4,-6
CCN(CC)CCOC(=O)c1ccc(NC(=O)c2cn(-c3ccccc3)nc2-c2cccs2)cc1,15,32,2,-11,1,9
CN1CCN(Cc2nc3ccccc3c(=O)n2Cc2nc(-c3ccc([N+](=O)[O-])cc3)cs2)CC1,31,0,7,12,-7,-2
CCc1ccccc1NC(=O)CSc1ccsc1[N+](=O)[O-],54*,5,-5,-57,-3,8
CCC(C)[C@@H](N)C(=O)N/N=C/c1ccc2ncccc2c1 (stereo partly specified),18,1,20,-19,14,-2
O=c1c(-c2ccccc2)coc2c(CN3CCCC3)c(O)ccc12,3,2,-14,-9,-2,76*
CCN(c1ccccc1)S(=O)(=O)c1ccc2[nH]cc(C(=O)N3CCOCC3)c(=O)c2c1,-1,-3,31,57*,0,3
CSc1ccc(/C=N/Nc2cccc(C(=O)O)c2)cc1,99*,37,85*,19,-1,35*
O=C(CCc1ccc(S(=O)(=O)N2CCOCC2)cc1)Nc1nc(COc2ccccc2)cs1,-3,4,-9,-9,1,-12
CCOC(=O)CC1CCCCN1Cc1cn(C)nc1-c1ccc2c(c1)OCCO2 (stereo unspecified),-1,-1,-4,-25,-1,1
Cc1cc(C(F)(F)F)nc(-n2cc(-c3ccccc3)nn2)n1,4,0,-9,-36,-3,1
CN(C(=O)c1ccc(Cl)cc1)C1=CCCCC1CCC#N (stereo unspecified),2,3,-3,65*,0,0
C#CCOCCOCCOCCNc1nc(N2CCN(C(=O)[C@H]([C@@H](C)CC)n3cc([C@@H](N)CO)nn3)CC2)nc(N2CCN(C(=O)[C@H]([C@@H](C)CC)n3cc([C@@H](N)CO)nn3)CC2)n1,11,8,5,-38,.,2
Nc1cccc(Nc2ccccc2)c1,3,32,-15,-85,2,3
